Measurements from PubChem BioAssay (EPA / NIEHS).
Where “and” joins values, the source holds several entries; their conditions need not be identical. Identical values can stand only once. Records with an inconclusive call do not appear. Calls of active or inactive are those of the source. How the source made its calls, unless noted: active means hit-call score of the fitted dose curve at least 0.9, where 1 is the maximum; inconclusive means response in the unintended direction; inactive means score below 0.9.

Legend:
[1] = target: Estrogen receptor (Homo sapiens) (UniProt P03372); experiment: CCTE_Deisenroth_AIME_384WELL_LUC_Active: CCTE's 384-well Estrogen Receptor Transactivation Assay with AIME metabolic competence (ERTA luciferase; metabolism positive), Deisenroth Lab (AID 2284030)
How it was run: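 In this metabolism-positive format, a 2-hour exposure to alginate-immobilized rat S9 precedes a 24 hour luciferase transactivation readout in VM7Luc4E2 cells. Dosing spans 10 concentrations from 0.002 to 200 uM.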

[2] = target: Estrogen receptor (Homo sapiens) (UniProt P03372); experiment: CCTE_Deisenroth_AIME_384WELL_LUC_Inactive: CCTE's 384-well Estrogen Receptor Transactivation Assay without AIME metabolic competence (ERTA luciferase; metabolism negative), Deisenroth Lab (AID 2284038);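 further: VM7Luc4E2 breast cells given medium preincubated 2 h with S9-free microspheres; hits raise estrogen receptor luciferase signal so potencies reflect agonists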
How it was run: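 VM7Luc4E2 ER transactivation, luciferase bioluminescence after 24 h, using medium pre-incubated 2 h with S9-free alginate microspheres. Concentrations 0.002–200 uM; gain of signal fitted relative to 17beta-estradiol.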

[3] = CCTE_Shafer_MEA_dev_firing_rate_mean: CCTE's Neural Network Formation Assay for Mean Firing Rate, Shafer Lab (AID 2284031; active means hit-call score of the fitted dose curve at least 0.9, where 1 is the maximum; inactive means score below 0.9;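 on AC50: curve fitted for loss of firing so AC50 reflects decreased mean firing rate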)
How it was run: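 Steps: seed rat cortical cells (1.5 x 10^5/well) with laminin on PEI-coated MEA; dose day 0; record DIV 5/7/9/12, full media and compound exchange after DIV 5 and 9 recordings; compute well-mean firing rate AUC.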

[4] = CCTE_Shafer_MEA_dev_per_burst_spike_percent: CCTE's Neural Network Formation Assay for Percent of Spikes in a Burst, Shafer Lab (AID 2284032; active means hit-call score of the fitted dose curve at least 0.9, where 1 is the maximum; inactive means score below 0.9;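 on AC50: fitted as a decrease in burst spike percentage below DMSO baseline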)
How it was run: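 Value is trapezoidal AUC over recordings on days 5, 7, 9 and 12 of the well-mean fraction of spikes falling in single-electrode bursts; rat cortical cultures exposed continuously from plating, treatment renewed DIV 5 and 9, fitted downward against DMSO.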

[5] = CCTE_Shafer_MEA_dev_active_electrodes_number: CCTE's Neural Network Formation Assay for Number of Active Electrodes, Shafer Lab (AID 2284040);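 on AC50: potency for loss of active electrodes versus DMSO so lower counts are hits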
How it was run: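 Counts electrodes per well firing at least 5 spikes/min, recorded on days 5, 7, 9 and 12 in rat cortical cultures dosed continuously from plating (treatment refreshed DIV 5, 9). Value is the area under the curve over recordings, fitted downward relative to DMSO.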

Chain of Estrogen receptor (Homo sapiens) (P03372 whole entry, looked up): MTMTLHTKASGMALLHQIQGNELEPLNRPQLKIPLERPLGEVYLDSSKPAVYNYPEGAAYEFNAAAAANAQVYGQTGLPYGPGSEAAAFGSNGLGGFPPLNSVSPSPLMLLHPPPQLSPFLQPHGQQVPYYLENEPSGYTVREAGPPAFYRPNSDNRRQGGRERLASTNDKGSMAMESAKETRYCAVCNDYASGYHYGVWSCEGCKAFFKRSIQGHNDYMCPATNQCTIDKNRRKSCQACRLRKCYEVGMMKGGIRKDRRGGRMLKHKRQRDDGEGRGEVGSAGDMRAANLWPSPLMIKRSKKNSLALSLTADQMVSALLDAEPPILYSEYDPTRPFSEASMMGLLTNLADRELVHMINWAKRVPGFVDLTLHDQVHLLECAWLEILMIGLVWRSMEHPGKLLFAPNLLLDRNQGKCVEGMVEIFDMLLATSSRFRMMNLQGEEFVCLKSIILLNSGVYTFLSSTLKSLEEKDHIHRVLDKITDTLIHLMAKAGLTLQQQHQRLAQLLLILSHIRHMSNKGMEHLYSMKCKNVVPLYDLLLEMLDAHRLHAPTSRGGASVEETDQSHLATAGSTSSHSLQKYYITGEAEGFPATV

CCCCOC(=O)c1ccccc1
outcome [1]: inactive | outcome [2]: inactive

FC(F)(F)COC(OCC(F)(F)F)OCC(F)(F)F
outcome [3]: inactive | outcome [4]: inactive | outcome [5]: inactive

OC(Cn1cncn1)(Cn1cncn1)c1ccc(F)cc1F
outcome [3]: inactive | outcome [4]: inactive | outcome [5]: inactive

COS(C)(=O)=O
outcome [1]: inactive | outcome [2]: inactive

CCCCCOC(C)=O
outcome [1]: inactive | outcome [2]: inactive

C[C@@H](Oc1ccc(CNC(=O)c2cccnc2Oc2ccc3c(c2)OCO3)c(F)c1)C(=O)O
outcome [1]: inactive | outcome [2]: inactive

OCCOCCOCCO
outcome [1]: inactive | outcome [2]: inactive

OCCC(F)(F)C(F)(F)C(F)(F)C(F)(F)F
outcome [3]: inactive | outcome [4]: inactive | outcome [5]: inactive

O=C(Cl)C(F)(F)C(F)(F)C(F)(F)C(=O)Cl
outcome [3]: inactive | AC50 [4]: 15 µM (active) | outcome [5]: inactive

CC(=O)c1ccccc1
outcome [1]: inactive | outcome [2]: inactive

CC(C)CC(C)O (stereo not drawn)
outcome [1]: inactive | outcome [2]: inactive

NCC(F)(F)C(F)(F)C(F)(F)C(F)(F)F
outcome [3]: inactive | outcome [4]: inactive | outcome [5]: inactive

NC(=O)N1c2ccccc2C=Cc2ccccc21
outcome [3]: inactive | outcome [4]: inactive | outcome [5]: inactive

CCOC(N)=O
outcome [1]: inactive | outcome [2]: inactive

OCC(CO)(CO)CO
outcome [1]: inactive | outcome [2]: inactive

CCCC(CCC)C(=O)O
outcome [3]: inactive | outcome [4]: inactive | outcome [5]: inactive

FC(F)(F)C(F)(F)C(F)(F)C(F)(F)C(F)(F)C(F)(F)I
outcome [3]: inactive | outcome [4]: inactive | outcome [5]: inactive

CCc1cccc(CC)c1N
outcome [1]: inactive | outcome [2]: inactive

NNC(=O)c1ccncc1
outcome [3]: inactive | outcome [4]: inactive | outcome [5]: inactive

CC(C)CCCCCCOC(=O)C1CCCCC1C(=O)OCCCCCCC(C)C (stereo not drawn)
outcome [1]: inactive | outcome [2]: inactive

C[C@]12C=CC(=O)C=C1CC[C@H]1[C@@H]3C[C@@H](O)[C@](O)(C(=O)CO)[C@@]3(C)C[C@H](O)[C@@]12F
outcome [3]: inactive | outcome [4]: inactive | outcome [5]: inactive

Cn1cc[nH]c1=S
outcome [3]: inactive | outcome [4]: inactive | outcome [5]: inactive

Nc1ccn([C@@H]2O[C@H](CO)[C@@H](O)[C@@H]2O)c(=O)n1
AC50 [3]: 260 nM (active) and 3.02 µM (active) | AC50 [4]: 138 nM (active) and 298 nM (active) | AC50 [5]: 185 nM (active) and 303 nM (active)
